Assay outcomes (PubChem)
RORgamma inh – qHTS for inhibitors of ROR gamma transcriptional activity; 310,000 tested, 5.4% active; Drosophila S2 Gal4-RORgamma UAS-luciferase reporter, 20 h; AID 2551, 2010; Nuclear receptor ROR-gamma (Mus musculus), P51450; Potency, µM (top dose mostly 53.6 µM), hits mostly inhibitors; also: nearly all actives have a fitted effect of over 60% in size
Target sequence (P51450 whole entry, looked up, the tested form may be a part): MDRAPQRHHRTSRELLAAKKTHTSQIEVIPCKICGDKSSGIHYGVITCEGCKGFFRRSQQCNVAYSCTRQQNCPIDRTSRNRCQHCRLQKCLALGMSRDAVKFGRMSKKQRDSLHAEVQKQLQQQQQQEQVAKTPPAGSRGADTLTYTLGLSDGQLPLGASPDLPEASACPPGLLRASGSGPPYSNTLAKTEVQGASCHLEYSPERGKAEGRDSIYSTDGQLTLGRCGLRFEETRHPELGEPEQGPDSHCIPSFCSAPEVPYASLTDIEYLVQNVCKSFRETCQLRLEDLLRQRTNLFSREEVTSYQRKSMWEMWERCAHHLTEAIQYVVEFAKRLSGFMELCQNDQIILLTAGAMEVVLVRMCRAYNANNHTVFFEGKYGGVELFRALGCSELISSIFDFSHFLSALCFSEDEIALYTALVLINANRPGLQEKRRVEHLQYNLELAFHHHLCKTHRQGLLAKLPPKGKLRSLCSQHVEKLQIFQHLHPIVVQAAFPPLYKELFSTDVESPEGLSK
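Stable Schneider cell line, Gal4 DNA-binding domain fused to ROR gamma, UAS-luciferase. Cmpd 1 hr RT → CuSO4 700 uM final → 20 hr RT → luciferase reagent 10 min → luminescence.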
VP16 counter – VP16 counterscreen qHTS for inhibitors of ROR gamma transcriptional activity; Drosophila S2 Gal4-VP16 UAS-luciferase, luminescence, 20 h; Potency, µM (highest dose often 53.6 µM), actives largely listed as inhibitors; 310,000 tested, 3.5% active; AID 2546, 2010;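 also: Gal4-VP16 expression switched on by copper sulfate through the metallothionein promoter; nearly all actives have a fitted effect of over 50% in size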
GLP-1R agonist – qHTS of GLP-1 Receptor Agonists | AID 624172, 2012 | Potency, µM (highest dose often 45.6 µM), actives largely listed as activators | HEK293 GLP-1R CRE-luciferase, luminescence, 4-6 h; cells express a hypersensitive GLP-1R form | 380,000 tested, 0.007% active
HEK293 tox – qHTS of GLP-1 Receptor Inverse Agonists: Cytotox Screen | HEK293 cAMP-luciferase reporter cells, luminescence, 24 h | Potency, µM (doses to about 38.3 µM), actives largely listed as inhibitors | 410,000 tested, 0.13% active | AID 624418, 2012;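 also: loss of luciferase light is scored as toxicity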
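Step one: seed cells (200 cells/uL, DMEM with 10% Nu serum, 1% pen-strep). Step two: 12-hour incubation at 37 deg C. Step three: pin 23 nL compound, incubate 24 hr. Step four: add luciferase reagent, read luminescence 12 min later.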
GLP1R inv ag – qHTS of GLP-1 Receptor Inverse Agonists (Inhibition Mode). Glucagon-like peptide 1 receptor (Homo sapiens), P43220. HEK293 GLP-1R CRE-luciferase, luminescence, 24 h; GLP-1R form is constitutively active. Potency, µM (top dose mostly 38.3 µM), usual class: inhibitors. 410,000 tested, 1.6% active; also: nearly all actives have a fitted effect of over 55% in size
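HEK293 cells stably co-expressing a cAMP-responsive luciferase reporter and constitutively active GLP-1R were seeded, incubated 12 h, then exposed to compounds for 24 h at 37 C. Luminescence was read 12 min after detection reagent; inverse agonists lower signal.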
Each line names hits and unclear results; the compound was inactive in the other large screens. Hits are enriched below; roughly 5.9% of the tested compounds scored in any of these assays. Calls follow the shape of the dose curve; as a rule, active = well fitted curve in the direction sought with a large enough effect; inconclusive = small, poorly fitted or top-dose-only effect, or another doubt; inactive = no such curve, though single readings can be large; an effect the other way counts as inactive or inconclusive.

Clc1nnc(N/N=C/c2ccccc2)c2ccccc12	RORgamma inh 10µM, VP16 counter inconclusive, HEK293 tox inconclusive, GLP1R inv ag inconclusive
COc1ccccc1NS(=O)(=O)c1ccc(N/N=C/C=C/c2ccccc2[N+](=O)[O-])c([N+](=O)[O-])c1	none
Cc1cc(C)nc(N/N=C/c2ccccc2OCc2ccc(Br)cc2)n1	RORgamma inh 7.1µM, VP16 counter inconclusive
O=C(O)c1ccc(NCc2nc3ccccc3n2Cc2ccccc2)cc1	none
Cc1cccc(C)c1N1C(=O)CC(N(O)c2ccccc2)C1=O (configuration not stated)	RORgamma inh 11µM
Cc1ccc2c(Cl)cc(Cl)c(OCC(=O)NC(C)(C)C)c2n1	RORgamma inh 7.1µM, VP16 counter inconclusive, GLP1R inv ag inconclusive
c1ccc2c(c1)CCN(c1nc3cc4c(cc3s1)OCCO4)C2	GLP1R inv ag 7.1µM
COc1ccc(CNC(NC(=O)c2ccccc2)(C(F)(F)F)C(F)(F)F)cc1	RORgamma inh inconclusive, VP16 counter 10µM, GLP1R inv ag inconclusive
c1ccc(-c2noc(-c3ccno3)n2)nc1	none
Cc1cccc(OCc2cc(=O)n3c4c(sc3n2)CCCC4)c1C	none (no result: RORgamma inh, VP16 counter)
COC(=O)NC(CCc1ccccc1)C(C(=O)OC)C(=O)OC (configuration not stated)	none (no result: GLP-1R agonist, HEK293 tox, GLP1R inv ag)
O=C(COc1ccc(F)cc1)NCC(c1ccc(Cl)cc1)N1CCCCC1 (configuration not stated)	GLP1R inv ag inconclusive (no result: RORgamma inh, VP16 counter, GLP-1R agonist)
O=C(CCN1CCCC1Cc1ccccc1)c1ccc2c(c1)OCCO2 (configuration not stated)	RORgamma inh 5µM, VP16 counter 5.6µM, HEK293 tox inconclusive
CCc1ccccc1Nc1ncnc2ccccc12	none
Cc1ccccc1-n1c(C)nnc1SCC(=O)NC1CCCc2ccccc21 (configuration not stated)	none
CN(C)CCCNc1ccc(-c2cc(Nc3cccc(Cl)c3)ncn2)cn1	GLP1R inv ag inconclusive
O=C(NC(=S)NC1C2CC3CC(C2)CC1C3)C12CC3CC(CC(C3)C1)C2 (configuration not stated)	RORgamma inh 1µM, VP16 counter 2.8µM, GLP1R inv ag inconclusive
COc1ccc(NC(=S)NCCSc2ccc(C)cc2)c(OC)c1	HEK293 tox inconclusive, GLP1R inv ag 10µM (no result: RORgamma inh, VP16 counter)
NC(=O)CCCCC(N)=O	none (no result: GLP-1R agonist, HEK293 tox, GLP1R inv ag)
O=C(NNC(=O)c1ccco1)c1ccccc1	none
CN(C)c1ccc(-c2n[nH]c(=S)n2-c2ccccc2)cc1	RORgamma inh 2.2µM, VP16 counter inconclusive
O=C(Cn1cc(/C=N/NC(=O)c2cccc3ccccc23)c2ccccc21)Nc1ccc(F)cc1	GLP1R inv ag 1.6µM
Cc1ccc(NC(=O)CC(C)S(=O)(=O)c2ccc3c(c2)NC(=O)CO3)c(C)c1 (configuration not stated)	none (no result: RORgamma inh, VP16 counter, GLP-1R agonist)
COc1ccc(-c2csc3nc(-c4ccc(F)cc4)oc(=O)c23)cc1	none (no result: RORgamma inh, VP16 counter, GLP-1R agonist)
Cc1nc(-c2ccc(S(=O)(=O)NCc3ccccn3)s2)cs1	RORgamma inh 10µM, VP16 counter inconclusive
Cc1ccc(C)c(NC(=S)NC(NC(=O)Cc2cccc3ccccc23)C(Cl)(Cl)Cl)c1 (configuration not stated)	RORgamma inh inconclusive, VP16 counter inconclusive, HEK293 tox 6.31µM, GLP1R inv ag inconclusive
O=C(NC(=S)NNC(=O)c1ccccc1O)c1ccccc1	RORgamma inh 11µM, GLP1R inv ag inconclusive
Cn1nc(-c2ccc(N3CCOCC3)c(NS(=O)(=O)c3ccc(Cl)cc3)c2)c2ccccc2c1=O	RORgamma inh 10µM
CCc1cccc(NC(=O)C2CCN(S(=O)(=O)c3cccc(-c4noc(C)n4)c3)CC2)c1	GLP1R inv ag inconclusive (no result: RORgamma inh, VP16 counter, GLP-1R agonist)
c1ccc(-c2n[nH]c(-c3ccccn3)n2)nc1	RORgamma inh inconclusive, VP16 counter inconclusive
CC(C)=CCC/C(C)=C/CC/C(C)=C/CCC(=O)OC/C=C(\C)CCC=C(C)C	none (no result: RORgamma inh, VP16 counter, HEK293 tox, GLP1R inv ag)
CCOC(=O)C1=C(C)N(CC)C(=S)NC1c1ccccc1OC(F)F (configuration not stated)	RORgamma inh 2µM, VP16 counter inconclusive
O=C(Nc1nc(-c2ccccn2)cs1)C12CC3CC(CC(O)(C3)C1)C2	RORgamma inh inconclusive
Cc1ccccc1/C=N/Nc1nc2ccccc2[nH]1	RORgamma inh 7.1µM, HEK293 tox inconclusive, GLP1R inv ag inconclusive
O=C(Nc1nnc(-c2ccc(F)cc2)o1)c1cc(Cl)sc1Cl	RORgamma inh 3.2µM, VP16 counter 2.5µM
CC(=O)N1c2ccc(S(=O)(=O)N3CCC(C(=O)Nc4cccc(Cl)c4)CC3)cc2CC1C (configuration not stated)	VP16 counter 11.2µM
CNC(=S)N1N=C(c2ccc(OC)cc2)CC1c1ccccc1Cl (configuration not stated)	GLP1R inv ag 10µM
COc1cccc(CNC(=S)NC2CCCC2)c1	RORgamma inh 10µM, VP16 counter 10µM
COc1cc(C(=O)N/N=C/c2ccc(OC(=O)c3cccc(C)c3)cc2)ccc1O	HEK293 tox inconclusive
COc1ccc(Cn2ccc(=O)c(Cc3c(Cl)cccc3Cl)c2C)cc1	RORgamma inh 16µM, VP16 counter 16µM, GLP1R inv ag inconclusive
CC(C)Cn1c(-c2ccco2)n[nH]c1=S	RORgamma inh 10µM, VP16 counter inconclusive
COc1ccc(N2CCN(C(=O)c3sc4ncn(CC(=O)N5CCCCC5C)c(=O)c4c3C)CC2)cc1 (configuration not stated)	VP16 counter 22.4µM, GLP1R inv ag inconclusive
CC(=O)N1c2ccccc2C(=O)C1N1CCN(c2cc(Cl)ccc2C)CC1 (configuration not stated)	GLP1R inv ag inconclusive (no result: RORgamma inh, VP16 counter, GLP-1R agonist)
CC1CCCN(CCCNC(=O)c2cc3c(s2)-c2ccccc2OC3)C1 (configuration not stated)	GLP1R inv ag 8.9µM
Cc1nnc(N2CCN(c3ccc(Cl)cc3)CC2)c2c1nnn2Cc1ccc(F)cc1	none (no result: RORgamma inh, VP16 counter, GLP-1R agonist)
O=C(N/N=C\c1ccc([N+](=O)[O-])o1)c1ccc(O)cc1	RORgamma inh inconclusive, VP16 counter inconclusive (no result: HEK293 tox, GLP1R inv ag)
O=S(=O)(NCc1ccccn1)c1cc(Cl)ccc1Cl	RORgamma inh 8.9µM, VP16 counter 10µM
COc1ccc2c(c1)c(=O)oc1cc(OCC(=O)N3CCC(C)CC3)ccc12	none
COC(=O)c1[nH]c2ccc(C)cc2c1NC(=O)CN1CCC(C)CC1	GLP1R inv ag 6.3µM
C/C(CC1CC(C)(C)OC1=O)=N\NC(N)=S (configuration not stated)	RORgamma inh inconclusive, VP16 counter inconclusive
CC(Oc1ccc(F)cc1)C(=O)Nc1nc(-c2ccccn2)cs1 (configuration not stated)	HEK293 tox inconclusive, GLP1R inv ag 10µM (no result: RORgamma inh, VP16 counter)
O=S(=O)(NCc1ccccn1)c1ccc(Cl)c(C(F)(F)F)c1	RORgamma inh 7.1µM, VP16 counter inconclusive
CNC(=S)NCCc1ccccc1	none
COc1ccc(/C=N/NC(=S)N[C@H]2CC3CCC2C3)cc1 (some centres not stated)	RORgamma inh 0.63µM, VP16 counter 3.2µM, HEK293 tox inconclusive, GLP1R inv ag inconclusive
COc1ccc(-c2nc(CS(=O)CC(=O)NCc3ccc(Cl)cc3)c(C)o2)cc1 (configuration not stated)	RORgamma inh 8.9µM, GLP1R inv ag inconclusive
